In PubChem BioAssay AID602313 (National Center for Advancing Translational Sciences (NCATS), 2012):
In all, about 390,000 compounds went through this assay and about 760 (0.19%) were called active. Not shown: some 3% with an inconclusive outcome. Calls follow the shape of the dose curve; as a rule, active = well fitted inhibition curve with a large enough effect; inconclusive = small, poorly fitted or top-dose-only effect; inactive = flat fitted curve, though single readings scatter. The sample as a whole holds a higher share of actives than the screen did.

Assay: qHTS for Inhibitors of Vif-A3F Interactions: qHTS; also: nearly all actives have a fitted effect of over 65% in size; as to activity, negative = active: % of control where 0% means no effect
Conditions: HeLa A3F-eYFP + Vif (tagged APOBEC3F with the HIV-1 protein that degrades it), YFP fluorescence increase; series mostly up to 46.1 µM; activity, negative = active: at the top concentration
From the text: The recent discovery and characterization of host restriction factors, which provide a potent defense to invading retroviruses, has provided new targets for antiviral drug development. APOBEC3G (A3G) and APOBEC3F (A3F) are potent cytidine deaminases that block HIV-1 replication; HIV-1 expresses the Vif protein, which counteracts A3G and A3F by binding to them and inducing their proteasomal degradation. The Vif-A3G and Vif-A3F interactions provide two potential targets for development of small molecules which can interfere with the ability of Vif to degrade A3G or A3F. […] To identify inhibitors that can interfere with Vif mediated degradation of A3G and A3F, we have developed Hela cell lines that stably express A3G or A3F tagged with eYFP at the C-terminal end (A3G-eYFP or A3F-eYFP, respectively) and Vif. In the absence of an inhibitor, Vif induces degradation of A3G-eYFP and A3F-eYFP, and the cells are not fluorescent. In the presence of an inhibitor, it is expected that Vif will be unable to degrade A3G-eYFP and/or A3F-eYFP, resulting in an increase in yellow fluorescence. In this assays Vif A3F was screened against the Molecular Library Small Molecule Repository (MLSMR). NIH Chemical Genomics Center [NCGC] NIH Molecular Libraries Probe Centers Network [MLPCN] MLPCN Grant: MH093245 Assay Submitter (PI): Vinay Pathak, National Cancer Institute
5 uL of 700 cells/well of A3F-YFP cells are dispensed into black, clear bottom plates. The plates are incubated overnight at 37 deg C. 23 nL of compounds are added by pintool. The plates are incubated overnight at 37 deg C and then read on the TTP Acumen (Ex 488/ Em 500-530).
Potency is read from the fitted curve at half-maximal effect.

| SMILES | activity, negative = active | Potency |
| --- | --- | --- |
| CCOCCCNC(=O)c1ccc2nc(CCc3ccccc3)oc2c1 | 1.04% (inactive) | – |
| O=C(CCCn1c(=O)c2cccn2c2cccnc21)NCc1ccc(F)cc1 | 0.614% (inactive) | – |
| COC(=O)c1ccccc1NC(=O)Cn1c(=O)cc(C)c2c(C)nn(-c3cccc(Cl)c3C)c21 | -10.3% (inactive) | – |
| COc1ccc(-c2nc3cnccn3c2NC(C)(C)CC(C)(C)C)cc1O | 5.18% (inactive) | – |
| COc1ccc(NC(=O)CSc2nccn2Cc2ccc3c(c2)OCO3)cc1 | 0.0796% (inactive) | – |
| O=C(CCS(=O)(=O)c1ccccc1)N(Cc1cccnc1)c1nc2c(F)cccc2s1 | -3.73% (inactive) | – |
| CCc1nn(CC(=O)N2CCN(c3ccc(Cl)cc3)CC2)c(=O)c2cc3occc3n12 | 0.0492% (inactive) | – |
| COc1ccc(-c2nc3cnccn3c2NC2CCCCC2)cc1-c1cccc(Cl)c1 | – | 22.4 µM (active) |
| CCCCOC(=O)/C(C#N)=C/c1ccc(-c2cccc(C(F)(F)F)c2)o1 | 0.984% (inactive) | – |
| CCOC(=O)c1cnc2c(C)cc(Cl)cc2c1NCCc1ccc(OC)c(OC)c1 | -0.291% (inactive) | – |
| O=C(NCC(c1ccc2c(c1)OCO2)N1CCN(c2ccccc2)CC1)C(=O)Nc1ccccc1F (stereo not given) | 2.29% (inactive) | – |
| O=C(CC1NCCc2ccccc21)Nc1cccc(Cl)c1 (stereo not given) | -28.8% (inactive) | – |
| COc1ccc(-c2cn3c(n2)sc2cc(C(=O)Nc4ccc(F)cc4)ccc23)cc1 | 0.115% (inactive) | – |
| O=C(NC1CC(=O)N(c2ccc(F)cc2)C1)C1CCCCC1 (stereo not given) | 1.21% (inactive) | – |
| COCCNc1nc(-c2ccccc2)nc2c1oc1ccccc12 | -39.4% (inactive) | – |
| C[n+]1ccc(/C=C/c2c[nH]c3ccccc23)cc1 | – | 10 µM (active) |
| O=[N+]([O-])c1cc(S(=O)(=O)Nc2cccc(Cl)c2)ccc1N=Nc1c(O)[nH]c2ccccc12 | -9.21% (inactive) | – |
| CCc1nc(Nc2ccc3nccnc3c2)c2oc3ccccc3c2n1 | – | 22.4 µM (active) |
| Cc1ccc(CNC(=O)c2cccc3c2C(=O)c2ccc(N4CCC(C)CC4)cc2S3(=O)=O)cc1 | – | 12.6 µM (active) |
| Cc1ccc(CSc2nc3cccnc3n2Cc2ccc(C(=O)NC3CC3)cc2)cc1 | -1.49% (inactive) | – |
| COc1ccc(C2c3c(oc4ccccc4c3=O)C(=O)N2Cc2ccc3c(c2)OCO3)cc1 (stereo not given) | -2.63% (inactive) | – |
| COc1ccc(-c2nc3sc(CCNC(=O)C(C)(C)C)c(C)n3n2)cc1 | 5.15% (inactive) | – |
| O=C(CC1Nc2ccccc2NC1=O)Nc1ccccc1 (stereo not given) | – | 12.6 µM (active) |
| Cc1cccc(NC(=O)Cn2nc(-c3ccc(Cl)cc3)c3ccccc3c2=O)c1 | -26.3% (inactive) | – |
| CCOC(=O)c1c(S(=O)(=O)N2CCC(C(=O)NCc3ccccc3OC)CC2)c(C)n(C)c1C | 0.785% (inactive) | – |

| SMILES | activity, negative = active | Potency |
| --- | --- | --- |
| S=c1[nH]c2ccccc2c2ccccc12 | 0.31% (inactive) | – |
| COc1ccc(-n2c(=O)c3sc4ccccc4c3n(CC(=O)Nc3cccc(C)c3)c2=O)cc1 | -15.1% (inactive) | – |
| O=C(Cc1ccc(Cl)cc1)Nc1ccc2nn(-c3ccc(Cl)cc3)nc2c1 | 2.37% (inactive) | – |
| CCOC(=O)C(Cc1ccccc1)NC(=O)CCc1c(C)nc2c(c(C)nn2-c2ccc(C)c(C)c2)c1C (stereo not given) | -9.62% (inactive) | – |
| CCOc1ccc(N(Cc2ccccc2)C(=O)c2nc(S(C)(=O)=O)ncc2Cl)cc1 | 5.15% (inactive) | – |
| CCOC(=O)c1c(N)n(-c2cccc(C)c2C)c2nc3ccccc3nc12 | 3.14% (inactive) | – |
| Cc1ccccc1C1CC(c2cccs2)=NN1S(C)(=O)=O (stereo not given) | – | 17.8 µM (active) |
| O=C(/C=C/c1ccccc1)Nc1cc(-c2nc3cc(Cl)ccc3o2)ccc1Cl | -2.35% (inactive) | – |
| CC(C)c1ccc(NC(=O)Cn2nnc(C(=O)NCCc3ccccc3)c2N)cc1 | -1.66% (inactive) | – |
| Cc1ccc2sc(N(Cc3cccnc3)C(=O)C3COc4ccccc4O3)nc2c1C (stereo not given) | -6.9% (inactive) | – |
| COc1ccc(Cl)cc1S(=O)(=O)N1CCC(c2ccncc2)CC1 | 3.97% (inactive) | – |
| CCOc1ccc2nc(N3CCC(C(=O)Nc4cc(C)ccc4C)CC3)sc2c1 | -11.1% (inactive) | – |
| S=C(NN=Cc1ccccn1)Nc1ccccn1 | – | 11.2 µM (active) |
| Cc1ccc(C(=O)C(=S)N2CCOCC2)cc1 | -8.6% (inactive) | – |
| CSc1ccc(C2c3c(oc4ccccc4c3=O)C(=O)N2CCCN2CCOCC2)cc1 (stereo not given) | 8.49% (inactive) | – |
| Cc1ccc(Cc2nc3ccccc3nc2SCC(=O)Nc2cccc(C(F)(F)F)c2)cc1 | -7.16% (inactive) | – |
| O=S(=O)(c1ccc(C2CCCCC2)cc1)N1CCN(c2ccc(Cl)c(Cl)c2)CC1 | -4.98% (inactive) | – |
| Cc1cc(C)c(/C=C2\C(=O)Nc3ccccc32)[nH]1 | – | 12.6 µM (active) |
| CCOC(=O)c1cc(-c2ccccc2)n(CCC(=O)Nc2ccccc2CC)c1C | 1.54% (inactive) | – |
| Cc1ccc(Nc2c(-c3ccc(C)cc3)nc3cnccn23)cc1 | -7.53% (inactive) | – |
| COC(=O)c1cc(C)sc1NC(=O)CC1Nc2ccccc2NC1=O (stereo not given) | -8% (inactive) | – |
| Oc1[nH]c2ccccc2c1N=Nc1c(F)c(F)c(F)c(F)c1F | – | 25.1 µM (active) |
| Cc1cc(C)cc(NC(=O)CSc2nc(=O)n(CCN3CCOCC3)c3c2CCC3)c1 | 1.36% (inactive) | – |
| CCOc1ccc(/C=C(\C#N)c2nc3ccccc3c(=O)[nH]2)cc1OC | -2.28% (inactive) | – |
| COc1cc2c(cc1OC)C(COc1ccc(F)cc1)N(C(=O)c1ccccc1F)CC2 (stereo not given) | 7.39% (inactive) | – |
